Mdm2-MdmX inh: inhibitors of human Mdm2/MdmX interaction | SaOS-2 split-luciferase Mdm2/MdmX complementation, luminescence | inhibition, % at 8 µM | O15151+Q00987 | actives 3% (n = 330,000) | AID 485346;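 active = inhibition of at least 50% at 8 µM in the primary screen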
Beta cell apopt: blocks beta cell apoptosis | INS-1E cytokine-induced death, ATP luminescence, 48 h; percent of positive-control rescue, neutral wells zero | protection from apoptosis, % (test concentration not listed) | actives 0.8% (n = 300,000) | AID 435005;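 active = Every replicate reaches about 75%, or at least half do and their mean reaches it too, limit read from the data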;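 note: higher means more ATP so stronger rescue from cytokine killing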
Jurkat NFkB inh: inhibitors of the PMA/ionomycin-induced NF-kB reporter in Jurkat cells; actives 0.53% (n = 330,000); inhibition, % at 4 µM; PMA/ionomycin-induced NF-kB luciferase reporter, luminescence; AID 435003; in the data active = inhibition above about 50%
Gli-Sufu antag: Gli-Sufu pathway antagonism; Sufu-KO-LIGHT fibroblasts, Gli luciferase reporter luminescence; inhibition, % at 5 µM; actives 0.74% (n = 340,000); AID 588413;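 active = inhibition above about 55%, limit read from the data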
697 NFkB inh: inhibitors of the PMA/ionomycin-induced NF-kB reporter in 697 B cells; inhibition, % at 4 µM; 697 B-cell NF-kB luciferase reporter, 16 h; actives 0.33% (n = 330,000); AID 435022; in the data active = inhibition above about 35%
Large screens that a line does not name were inactive. Hits are enriched below; roughly 4% of the tested compounds scored in any of these assays.

CCn1c(C)c(C)c2cc(C(=O)N3CCc4ccccc4C3)ccc21	Beta cell apopt 113.3
Cc1ccc(S(=O)(=O)/N=C2/C=C(Sc3ncn[nH]3)C(=O)c3ccccc32)c(C)c1	Beta cell apopt 128.5 (no result: Mdm2-MdmX inh, Jurkat NFkB inh, Gli-Sufu antag, 697 NFkB inh)
O=C(Nc1ccc(/C=C/c2nc3ccccc3o2)cc1)c1c(F)cccc1F	none
O=C(Nc1nc(-c2ccccn2)cs1)c1ccc(Br)s1	Beta cell apopt 85, Gli-Sufu antag 82
COc1ccc(OC)c(/C=C/C(=O)N2CCCc3ccccc32)c1	none
O=C(O)c1sccc1SCc1ccc(Cl)c(Cl)c1	none
O=S(=O)(c1cccc(Cl)c1)N1CCSc2ccccc21	none
O=S(=O)(NC(=S)c1ccccc1)c1ccccc1	none (no result: Beta cell apopt)
Cn1cccc1C(=O)NC(=O)COC(=O)CNC(=O)CNC(=O)c1ccc(Cl)cc1Cl	none
CC1=C(C(=O)NC2CCCc3c2cnn3-c2cccc(C)c2C)OCCO1 (configuration not stated)	Gli-Sufu antag 57.3 (no result: Jurkat NFkB inh, 697 NFkB inh)
O=C(Nc1cc(S(=O)(=O)N2CCCCC2)ccc1Cl)c1ccccc1NS(=O)(=O)c1ccc(F)cc1	Beta cell apopt 129.9 (no result: Mdm2-MdmX inh, Jurkat NFkB inh, 697 NFkB inh)
COc1cc(C)c(Br)cc1S(=O)(=O)NCc1ccccc1	none
Cc1cc(C(=O)N/N=C/c2cc(Br)cc(Br)c2OC(=O)c2ccccc2)n[nH]1	Beta cell apopt 94 (no result: Gli-Sufu antag)
Cc1ccc(NC(=O)CN(C)C(=O)COc2ncnc3ccc(Br)cc23)cc1	none
COc1ccc(NC(=O)Cn2c(=O)oc3cc(S(=O)(=O)N4CCCC4)ccc32)cc1	none
CCN1CCN(c2ccc(NC(=O)c3cc(S(=O)(=O)N4CCCC4)ccc3Cl)cc2)CC1	none
Brc1ccc(CN2CCN(Cc3c[nH]c4ccccc34)CC2)cc1	Beta cell apopt 88.1
COc1cc(N(C)C)ccc1C=c1c2ccccc2n2c1cc(-c1ccccc1)[n+]2C	Gli-Sufu antag 90.7 (no result: Mdm2-MdmX inh, Beta cell apopt, Jurkat NFkB inh, 697 NFkB inh)
Cc1ccc(NC(=O)CCNC(=O)c2ccc(Cl)cc2)cc1F	none
CCOc1ccc(-n2nc3ccc(N)cc3n2)cc1	none
CC1(C)Cc2ccccc2C(C(Cc2ccccc2)C(N)=O)=N1 (configuration not stated)	none
CCC(C)(C)C1CCC2(CC1)NC(=O)N(CC(=O)Nc1cc(C(F)(F)F)ccc1N1CCOCC1)C2=O (configuration not stated)	none
Cc1[nH]n(-c2ccccc2)c(=O)c1/C=N/NC(=O)COc1ccccc1[N+](=O)[O-]	Beta cell apopt 75.8
O=C(O)c1ccc(/C=C2\SC(=S)N(Nc3ccccc3)C2=O)cc1	Beta cell apopt 91.4
Cc1cccc(NC2=C(NC(=O)c3ccccc3)C(=O)c3ccccc3C2=O)c1	Beta cell apopt 78
Cc1cccnc1NC(=S)Nc1ncccc1C	none
COc1ccc(Cl)cc1N(CC(=O)NCC(C)C)S(=O)(=O)c1ccc(C)c([N+](=O)[O-])c1	none
CN(C1=C(NC(=O)c2ccc(Cl)cc2)C(=O)c2ccccc2C1=O)c1ccccc1	Beta cell apopt 93
O=C(CCN1C(=O)/C(=C/c2ccc(F)cc2)SC1=S)NNC(=O)c1ccncc1	none
Fc1ccc(F)c(C2=NNC(=Nc3ccccc3F)SC2)c1	none
O=C(Nc1ncccc1O)c1ccc2c(c1)OCO2	none
O=C(/C=C/c1cccc([N+](=O)[O-])c1)c1ccc([N+](=O)[O-])o1	Beta cell apopt 133.5 (no result: Mdm2-MdmX inh, Jurkat NFkB inh, 697 NFkB inh)
O=C(CN(Cc1ccco1)Cc1ccco1)Nc1cc(S(=O)(=O)N2CCCCC2)ccc1Cl	Beta cell apopt 101.3
CC[n+]1ccc(/C=C/c2ccc(N(C)C)cc2)c2ccccc21	Gli-Sufu antag 87.1 (no result: Mdm2-MdmX inh, Beta cell apopt, Jurkat NFkB inh, 697 NFkB inh)
CCOc1ccc(NC(=O)/C(C#N)=C/c2ccc(N3CCCC3)c(C)c2)cc1	none (no result: Mdm2-MdmX inh, Jurkat NFkB inh, 697 NFkB inh)
Cc1cccc(CCNC(=O)CCc2nnc(CCc3ccccc3)o2)n1	none
Cc1cccc2c(C(=O)N3CCN(c4ccccn4)CC3)cc(-c3cccc(Br)c3)nc12	Beta cell apopt 111.7
COC(=O)/C=C/c1sc2nc(C)cc(C)c2c1N=CN(C)C	none (no result: Beta cell apopt)
CC1(C)N=C(N)N=C(N)N1c1ccc(OCCCOc2ccccc2)c(Cl)c1	Beta cell apopt 102.9 (no result: Mdm2-MdmX inh, Jurkat NFkB inh, 697 NFkB inh)
O=C(CC1CC2CCC1C2)N1CCN(S(=O)(=O)c2ccccc2C(F)(F)F)CC1 (configuration not stated)	none
Cc1cc(C)n(-c2nc(NCCCO)c3c4c(sc3n2)CCCC4)n1	Beta cell apopt 81

Compound activity deposited in PubChem by several laboratories.
